From ChEMBL document CHEMBL1961873, “Compounds: GSK PKIS; Assays: Nanosyn kinase panel” (2012)

Experiments:
[1] = target: Sphingosine kinase 1 (Homo sapiens) (UniProt Q9NYA1); settings: at 1 µM;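 also: mean SPHK1 inhibition value reported from the GSK PKIS kinase panel screen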
[2] = target: T1, Sphingosine kinase 2 (Homo sapiens) (UniProt Q9NRA0); settings: at 0.1 µM
T1 sequence (whole entry): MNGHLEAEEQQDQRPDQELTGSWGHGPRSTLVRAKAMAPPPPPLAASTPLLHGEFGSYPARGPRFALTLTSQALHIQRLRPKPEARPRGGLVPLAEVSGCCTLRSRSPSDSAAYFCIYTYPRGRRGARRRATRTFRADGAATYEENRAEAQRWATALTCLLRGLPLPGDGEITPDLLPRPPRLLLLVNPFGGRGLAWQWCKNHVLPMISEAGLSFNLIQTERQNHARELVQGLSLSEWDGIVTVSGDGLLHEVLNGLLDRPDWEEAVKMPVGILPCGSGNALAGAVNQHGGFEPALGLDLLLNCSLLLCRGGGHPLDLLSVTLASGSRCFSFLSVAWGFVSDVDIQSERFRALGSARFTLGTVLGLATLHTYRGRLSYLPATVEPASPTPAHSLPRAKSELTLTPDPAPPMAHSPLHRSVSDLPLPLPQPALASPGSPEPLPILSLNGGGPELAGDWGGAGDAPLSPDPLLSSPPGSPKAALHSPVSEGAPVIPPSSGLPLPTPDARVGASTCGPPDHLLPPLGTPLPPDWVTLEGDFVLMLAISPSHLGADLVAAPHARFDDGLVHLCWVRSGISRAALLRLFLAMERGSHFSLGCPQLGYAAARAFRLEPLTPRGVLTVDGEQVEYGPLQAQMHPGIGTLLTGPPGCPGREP

[3] = target: T1, Sphingosine kinase 2 (Homo sapiens); settings: at 1 µM
[4] = target: Casein kinase II subunit alpha (Homo sapiens) (UniProt P68400); settings: at 0.1 µM
Sequence of Casein kinase II subunit alpha (Homo sapiens) (P68400 whole entry, looked up): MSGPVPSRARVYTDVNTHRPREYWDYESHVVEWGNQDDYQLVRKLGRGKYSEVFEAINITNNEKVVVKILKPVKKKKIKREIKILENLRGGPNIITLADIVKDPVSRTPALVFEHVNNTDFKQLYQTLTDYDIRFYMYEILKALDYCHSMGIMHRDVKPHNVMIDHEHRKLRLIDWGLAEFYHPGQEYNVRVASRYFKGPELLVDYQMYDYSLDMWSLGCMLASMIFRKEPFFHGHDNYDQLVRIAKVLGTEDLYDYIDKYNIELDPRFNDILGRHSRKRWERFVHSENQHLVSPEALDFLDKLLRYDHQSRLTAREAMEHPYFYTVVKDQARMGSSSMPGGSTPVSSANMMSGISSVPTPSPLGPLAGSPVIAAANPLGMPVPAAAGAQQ

[5] = target: Casein kinase II subunit alpha (Homo sapiens) (UniProt P68400); settings: at 1 µM
[6] = target: T2, Inhibitor of nuclear factor kappa-B kinase subunit alpha (Homo sapiens) (UniProt O15111); settings: at 0.1 µM
T2 sequence (whole entry): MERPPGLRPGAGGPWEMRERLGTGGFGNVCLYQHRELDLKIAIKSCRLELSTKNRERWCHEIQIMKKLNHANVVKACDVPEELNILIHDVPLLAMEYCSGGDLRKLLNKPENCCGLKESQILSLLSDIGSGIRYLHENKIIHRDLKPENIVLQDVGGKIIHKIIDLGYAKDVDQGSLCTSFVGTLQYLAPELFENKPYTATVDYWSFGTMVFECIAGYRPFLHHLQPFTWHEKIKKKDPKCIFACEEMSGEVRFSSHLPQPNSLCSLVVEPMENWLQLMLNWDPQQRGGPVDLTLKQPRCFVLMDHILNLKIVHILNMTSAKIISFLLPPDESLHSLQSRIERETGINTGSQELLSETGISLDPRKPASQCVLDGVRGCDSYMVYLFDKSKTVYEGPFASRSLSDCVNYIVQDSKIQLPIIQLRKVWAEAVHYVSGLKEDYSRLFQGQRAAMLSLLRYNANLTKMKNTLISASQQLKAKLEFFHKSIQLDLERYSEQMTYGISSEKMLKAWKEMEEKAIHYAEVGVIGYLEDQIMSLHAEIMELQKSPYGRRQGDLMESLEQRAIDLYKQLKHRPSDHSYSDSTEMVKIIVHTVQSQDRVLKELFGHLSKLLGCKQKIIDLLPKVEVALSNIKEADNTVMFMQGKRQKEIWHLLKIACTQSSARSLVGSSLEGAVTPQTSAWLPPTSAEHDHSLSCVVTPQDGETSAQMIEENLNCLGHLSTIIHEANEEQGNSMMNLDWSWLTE

[7] = target: T2, Inhibitor of nuclear factor kappa-B kinase subunit alpha (Homo sapiens); settings: at 1 µM
[8] = target: T3, Inhibitor of nuclear factor kappa-B kinase subunit beta (Homo sapiens) (UniProt O14920); settings: at 0.1 µM
T3 sequence (whole entry): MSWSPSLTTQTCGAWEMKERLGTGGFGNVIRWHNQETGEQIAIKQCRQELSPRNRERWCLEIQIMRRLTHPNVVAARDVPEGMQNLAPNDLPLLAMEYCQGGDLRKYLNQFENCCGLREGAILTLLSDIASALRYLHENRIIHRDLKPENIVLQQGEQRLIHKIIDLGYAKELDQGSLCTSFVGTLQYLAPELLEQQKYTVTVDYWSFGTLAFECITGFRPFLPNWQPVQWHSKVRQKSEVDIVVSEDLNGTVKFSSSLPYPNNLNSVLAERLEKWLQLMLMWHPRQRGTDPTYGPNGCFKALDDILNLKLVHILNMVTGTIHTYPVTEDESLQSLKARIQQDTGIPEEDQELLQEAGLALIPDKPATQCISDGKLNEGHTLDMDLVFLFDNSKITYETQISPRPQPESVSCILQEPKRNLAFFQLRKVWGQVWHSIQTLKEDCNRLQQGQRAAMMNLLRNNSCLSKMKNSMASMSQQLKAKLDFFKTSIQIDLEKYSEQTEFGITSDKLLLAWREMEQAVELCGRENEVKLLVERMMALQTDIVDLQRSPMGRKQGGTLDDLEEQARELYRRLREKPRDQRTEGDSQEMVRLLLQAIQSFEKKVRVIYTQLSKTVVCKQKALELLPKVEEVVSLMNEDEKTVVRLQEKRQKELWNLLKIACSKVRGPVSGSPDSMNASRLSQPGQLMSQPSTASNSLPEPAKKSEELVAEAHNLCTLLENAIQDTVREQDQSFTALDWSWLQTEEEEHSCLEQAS

[9] = target: T3, Inhibitor of nuclear factor kappa-B kinase subunit beta (Homo sapiens); settings: at 1 µM
[10] = target: T4, Inhibitor of nuclear factor kappa-B kinase subunit epsilon (Homo sapiens) (UniProt Q14164); settings: at 0.1 µM
T4 sequence (whole entry): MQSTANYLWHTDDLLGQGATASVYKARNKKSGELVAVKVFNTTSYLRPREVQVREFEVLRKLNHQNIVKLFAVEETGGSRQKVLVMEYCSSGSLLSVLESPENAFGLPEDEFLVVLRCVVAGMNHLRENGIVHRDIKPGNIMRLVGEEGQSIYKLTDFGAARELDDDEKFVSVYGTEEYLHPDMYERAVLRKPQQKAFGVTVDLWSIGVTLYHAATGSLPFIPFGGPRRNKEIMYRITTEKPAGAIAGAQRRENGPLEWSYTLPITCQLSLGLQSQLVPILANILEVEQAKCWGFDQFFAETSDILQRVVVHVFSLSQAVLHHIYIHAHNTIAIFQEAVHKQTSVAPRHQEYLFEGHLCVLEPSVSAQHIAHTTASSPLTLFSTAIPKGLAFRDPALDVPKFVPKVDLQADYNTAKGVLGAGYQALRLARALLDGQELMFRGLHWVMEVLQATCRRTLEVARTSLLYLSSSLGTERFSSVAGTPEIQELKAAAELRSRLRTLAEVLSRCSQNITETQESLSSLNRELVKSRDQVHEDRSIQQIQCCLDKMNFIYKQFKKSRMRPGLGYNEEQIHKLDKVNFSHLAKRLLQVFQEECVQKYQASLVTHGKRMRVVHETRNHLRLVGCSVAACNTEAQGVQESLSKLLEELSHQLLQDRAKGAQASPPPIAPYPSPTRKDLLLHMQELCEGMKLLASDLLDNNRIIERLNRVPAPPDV

[11] = target: T4, Inhibitor of nuclear factor kappa-B kinase subunit epsilon (Homo sapiens); settings: at 1 µM
[12] = target: T5, Serine/threonine-protein kinase Nek1 (Homo sapiens) (UniProt Q96PY6); settings: at 0.1 µM
T5 sequence (whole entry): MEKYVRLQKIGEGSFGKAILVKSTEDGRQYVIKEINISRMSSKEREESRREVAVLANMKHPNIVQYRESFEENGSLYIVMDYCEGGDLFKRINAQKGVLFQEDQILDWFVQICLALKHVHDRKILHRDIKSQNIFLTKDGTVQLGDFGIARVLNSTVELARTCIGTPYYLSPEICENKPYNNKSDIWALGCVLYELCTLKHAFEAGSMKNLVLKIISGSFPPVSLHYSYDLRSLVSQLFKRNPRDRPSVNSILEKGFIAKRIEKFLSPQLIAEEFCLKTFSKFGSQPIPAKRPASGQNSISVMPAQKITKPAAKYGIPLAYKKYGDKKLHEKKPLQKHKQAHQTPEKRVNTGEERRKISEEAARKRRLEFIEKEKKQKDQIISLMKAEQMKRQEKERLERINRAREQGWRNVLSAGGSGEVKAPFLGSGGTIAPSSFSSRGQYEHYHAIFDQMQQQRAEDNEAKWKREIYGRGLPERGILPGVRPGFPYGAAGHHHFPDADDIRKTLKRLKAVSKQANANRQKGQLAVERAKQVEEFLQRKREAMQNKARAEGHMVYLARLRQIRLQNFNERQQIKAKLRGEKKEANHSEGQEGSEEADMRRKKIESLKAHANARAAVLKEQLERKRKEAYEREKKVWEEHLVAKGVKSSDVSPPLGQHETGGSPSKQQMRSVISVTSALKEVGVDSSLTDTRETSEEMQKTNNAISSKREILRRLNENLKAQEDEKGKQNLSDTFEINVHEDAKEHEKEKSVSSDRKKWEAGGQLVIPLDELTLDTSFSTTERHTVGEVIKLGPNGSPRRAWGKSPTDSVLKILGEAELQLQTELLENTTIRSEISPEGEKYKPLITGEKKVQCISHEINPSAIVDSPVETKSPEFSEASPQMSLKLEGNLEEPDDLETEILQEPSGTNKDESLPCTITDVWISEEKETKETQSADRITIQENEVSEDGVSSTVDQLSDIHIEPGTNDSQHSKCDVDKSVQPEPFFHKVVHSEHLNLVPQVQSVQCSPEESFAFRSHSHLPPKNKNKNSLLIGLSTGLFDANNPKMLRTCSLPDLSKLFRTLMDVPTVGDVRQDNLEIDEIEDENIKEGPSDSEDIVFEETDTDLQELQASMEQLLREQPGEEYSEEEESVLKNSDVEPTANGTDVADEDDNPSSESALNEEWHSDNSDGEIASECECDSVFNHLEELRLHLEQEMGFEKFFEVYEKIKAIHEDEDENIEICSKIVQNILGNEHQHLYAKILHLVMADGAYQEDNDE

[13] = target: T5, Serine/threonine-protein kinase Nek1 (Homo sapiens); settings: at 1 µM
[14] = target: T6, Serine/threonine-protein kinase Nek2 (Homo sapiens) (UniProt P51955); settings: at 0.1 µM
T6 sequence (whole entry): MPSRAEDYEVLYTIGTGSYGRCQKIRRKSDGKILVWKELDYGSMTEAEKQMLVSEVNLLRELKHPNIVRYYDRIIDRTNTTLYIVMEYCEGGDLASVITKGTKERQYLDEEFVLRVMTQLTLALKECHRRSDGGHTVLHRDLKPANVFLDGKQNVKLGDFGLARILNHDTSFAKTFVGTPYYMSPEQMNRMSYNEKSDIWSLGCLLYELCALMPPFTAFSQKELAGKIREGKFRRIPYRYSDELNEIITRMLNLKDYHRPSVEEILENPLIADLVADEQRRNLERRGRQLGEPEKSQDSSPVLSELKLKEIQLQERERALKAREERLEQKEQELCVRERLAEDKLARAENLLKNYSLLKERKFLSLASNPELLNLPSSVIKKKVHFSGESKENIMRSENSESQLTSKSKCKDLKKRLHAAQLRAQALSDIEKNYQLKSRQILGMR

[15] = target: T6, Serine/threonine-protein kinase Nek2 (Homo sapiens); settings: at 1 µM
[16] = target: Serine/threonine-protein kinase Nek6 (Homo sapiens) (UniProt Q9HC98); settings: at 0.1 µM
Sequence of Serine/threonine-protein kinase Nek6 (Homo sapiens) (Q9HC98 whole entry): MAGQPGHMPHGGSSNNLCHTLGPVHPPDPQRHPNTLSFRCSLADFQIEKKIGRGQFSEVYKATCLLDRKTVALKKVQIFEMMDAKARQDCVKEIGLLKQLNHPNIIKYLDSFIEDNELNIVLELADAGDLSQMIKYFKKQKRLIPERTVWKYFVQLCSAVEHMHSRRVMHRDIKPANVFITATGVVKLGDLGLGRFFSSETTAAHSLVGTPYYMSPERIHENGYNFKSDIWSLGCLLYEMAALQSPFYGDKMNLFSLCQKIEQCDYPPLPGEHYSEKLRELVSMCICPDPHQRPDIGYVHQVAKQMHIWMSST

[17] = target: Serine/threonine-protein kinase Nek6 (Homo sapiens) (UniProt Q9HC98); settings: at 1 µM
[18] = target: Serine/threonine-protein kinase Nek7 (Homo sapiens) (UniProt Q8TDX7); settings: at 0.1 µM
Sequence of Serine/threonine-protein kinase Nek7 (Homo sapiens) (Q8TDX7 whole entry, looked up): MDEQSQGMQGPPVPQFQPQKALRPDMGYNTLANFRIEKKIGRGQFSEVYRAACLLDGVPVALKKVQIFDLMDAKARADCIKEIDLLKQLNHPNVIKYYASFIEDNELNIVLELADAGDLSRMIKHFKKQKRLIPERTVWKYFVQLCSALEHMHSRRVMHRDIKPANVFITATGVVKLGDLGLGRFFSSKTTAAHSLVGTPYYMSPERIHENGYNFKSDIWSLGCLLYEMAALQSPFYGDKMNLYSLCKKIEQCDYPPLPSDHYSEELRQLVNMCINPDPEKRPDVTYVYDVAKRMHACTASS

[19] = target: Serine/threonine-protein kinase Nek7 (Homo sapiens) (UniProt Q8TDX7); settings: at 1 µM
[20] = target: T7, Serine/threonine-protein kinase Nek9 (Homo sapiens) (UniProt Q8TD19); settings: at 0.1 µM;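 also: reported value is the mean percent inhibition of NEK9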
T7 sequence (whole entry): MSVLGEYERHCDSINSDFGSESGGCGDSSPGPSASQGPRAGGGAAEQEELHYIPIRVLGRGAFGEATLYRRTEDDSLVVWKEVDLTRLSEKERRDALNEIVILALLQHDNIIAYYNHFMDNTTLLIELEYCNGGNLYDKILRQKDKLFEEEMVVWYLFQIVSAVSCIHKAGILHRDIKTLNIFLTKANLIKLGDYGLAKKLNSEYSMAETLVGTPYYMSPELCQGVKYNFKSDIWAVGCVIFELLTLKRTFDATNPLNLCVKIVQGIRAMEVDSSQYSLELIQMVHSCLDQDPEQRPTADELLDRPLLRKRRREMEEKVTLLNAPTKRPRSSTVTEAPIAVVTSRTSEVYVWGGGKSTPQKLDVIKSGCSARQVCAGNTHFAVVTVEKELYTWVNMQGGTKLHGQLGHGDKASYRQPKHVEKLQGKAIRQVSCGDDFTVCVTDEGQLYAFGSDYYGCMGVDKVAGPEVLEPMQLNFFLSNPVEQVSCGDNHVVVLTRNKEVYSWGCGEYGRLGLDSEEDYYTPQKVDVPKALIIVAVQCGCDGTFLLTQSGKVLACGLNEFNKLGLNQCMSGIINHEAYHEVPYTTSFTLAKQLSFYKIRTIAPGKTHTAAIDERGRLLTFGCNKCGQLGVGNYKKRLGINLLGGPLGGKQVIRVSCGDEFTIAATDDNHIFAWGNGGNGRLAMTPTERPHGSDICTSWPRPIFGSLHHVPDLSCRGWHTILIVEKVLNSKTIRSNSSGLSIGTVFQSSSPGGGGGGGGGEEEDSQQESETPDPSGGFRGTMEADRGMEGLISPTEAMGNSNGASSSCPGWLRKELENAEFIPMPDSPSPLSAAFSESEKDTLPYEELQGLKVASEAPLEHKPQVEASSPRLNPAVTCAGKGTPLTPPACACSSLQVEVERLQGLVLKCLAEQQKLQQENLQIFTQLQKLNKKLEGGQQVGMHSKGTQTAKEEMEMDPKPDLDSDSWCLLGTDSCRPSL

Sequence of Sphingosine kinase 1 (Homo sapiens) (Q9NYA1 whole entry): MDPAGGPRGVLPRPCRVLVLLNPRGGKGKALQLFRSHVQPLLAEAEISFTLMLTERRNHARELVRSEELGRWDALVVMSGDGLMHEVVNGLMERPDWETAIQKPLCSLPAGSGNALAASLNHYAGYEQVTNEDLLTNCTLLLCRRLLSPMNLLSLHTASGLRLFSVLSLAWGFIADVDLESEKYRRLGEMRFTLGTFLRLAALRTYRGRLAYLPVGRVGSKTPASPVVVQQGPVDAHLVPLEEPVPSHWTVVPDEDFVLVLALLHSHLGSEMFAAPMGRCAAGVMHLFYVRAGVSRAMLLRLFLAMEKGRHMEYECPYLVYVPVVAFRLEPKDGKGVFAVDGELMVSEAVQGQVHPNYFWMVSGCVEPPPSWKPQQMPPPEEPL

SMILES	inhibition [1] [%]	inhibition [2] [%]	inhibition [3] [%]	inhibition [4] [%]	inhibition [5] [%]	inhibition [6] [%]	inhibition [7] [%]	inhibition [8] [%]	inhibition [9] [%]	inhibition [10] [%]	inhibition [11] [%]	inhibition [12] [%]	inhibition [13] [%]	inhibition [14] [%]	inhibition [15] [%]	inhibition [16] [%]	inhibition [17] [%]	inhibition [18] [%]	inhibition [19] [%]	inhibition [20] [%]
NS(=O)(=O)c1ccc(N/N=C2\C(=O)Nc3cccc(CCc4ccncc4)c32)cc1	3.16	0	-4.51	5.35	2.3	-0.34	1.3	0.73	-2.12	-0.26	3.03	2.1	1.7	1.25	0.63	-2.2	-0.1	0.71	0.86	2.93
COc1ccc(-c2nn3ncccc3c2-c2ccnc(Nc3ccc(F)c(F)c3)n2)cc1	-4.19	5.2	0	5.76	10.5	3.55	8.81	4.66	5.58	9.89	88.2	1.08	2.15	3.89	2.89	3.33	5.18	3.7	4.42	7.45
